# PubChem BioAssay (EPA / NIEHS)
# “And” between values parts separate entries of the source, which are not always exact repeats. Equal values may be shown once. Results filed as inconclusive are left out. A structure can be active in one record and inactive in another. The source made the active and inactive calls. How the source made its calls: active means hit-call score of the fitted dose curve at least 0.9, where 1 is the maximum; inconclusive means response in the unintended direction; inactive means score below 0.9.
# Target: Cellular tumor antigen p53 (Homo sapiens) (UniProt P04637)
# Sequence (P04637 whole entry, looked up): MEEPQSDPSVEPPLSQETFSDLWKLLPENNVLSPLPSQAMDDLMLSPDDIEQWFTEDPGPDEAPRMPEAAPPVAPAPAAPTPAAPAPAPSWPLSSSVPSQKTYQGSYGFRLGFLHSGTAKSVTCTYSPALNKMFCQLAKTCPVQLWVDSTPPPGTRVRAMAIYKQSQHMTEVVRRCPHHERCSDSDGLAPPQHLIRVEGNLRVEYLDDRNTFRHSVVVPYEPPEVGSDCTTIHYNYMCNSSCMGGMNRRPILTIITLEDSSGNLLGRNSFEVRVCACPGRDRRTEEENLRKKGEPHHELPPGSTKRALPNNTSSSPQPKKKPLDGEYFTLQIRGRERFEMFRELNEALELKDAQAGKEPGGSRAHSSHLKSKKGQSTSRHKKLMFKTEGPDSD
# Test: TOX21_p53_BLA_p4_ratio: Tox21 HCT-116 p53 Agonism Beta-lactamase Assay, Ratio, Phase 4 (AID 2283601)
# Source text: TOX21_p53_BLA_p4 is a cell-based, single-readout assay that uses HCT116, a human intestinal cell line, […] in a 1536-well plate.TOX21_p53_BLA_p4_ratio is an assay readout measuring reporter gene via receptor activity and designed using inducible reporter (beta lactamase induction) detected with GAL4 b-lactamase reporter gene. The signal is derived from the ratio of cleaved (ch2) to uncleaved (ch1)reporter gene substrate used as the measure of target activity.Data from the assay component TOX21_p53_BLA_p4_ratio was analyzed into 1 assay endpoint. This assay endpoint, TOX21_p53_BLA_p4_ratio, was analyzed in the positive analysis fitting direction relative to DMSO as the negative control and baseline of activity. Using a type of inducible reporter, gain-of-signal activity can be used to understand changes in the reporter gene as they relate to the gene TP53. Furthermore, this assay endpoint can be referred to as a primary readout, because this assay has produced multiple assay endpoints where this ratio serves a reporter gene function to understand target activity. To generalize the intended target to other relatable targets, this assay endpoint is annotated to the DNA binding intended target family, where the subfamily is tumor suppressor.
# Thawing Method: Place 14 mL of pre-warmed thaw medium into a 15 mL of conical tub. Remove the vial of cells to be thawed from liquid nitrogen and thaw rapidly by placing at 37C in a water bath with gentle agitation for 1-2 minutes. Decontaminate the vial by wiping with 70% ethanol before opening in a biological safety cabinet. Transfer the vial contents drop-wise into 14 mL of thaw medium in a sterile 15-mL conical tub. Centrifuge cells at 900 rpm for 4 minutes and resuspend in thaw medium. Transfer contents to the T75 tissue culture flask containing Thaw Medium and place flask in a humidified 37C/5% CO2 incubator. Switch to growth medium at first passage.Propagation Method: Aspirate medium, rinse once in DPBS, add 0.25% Trypsin/EDTA and swirl to coat the cell evenly. Add an equal volume of Growth Medium to inactivate Trypsin after 2-3 minutes incubation at 37C. Centrifuge cells at 900 rpm for 4 minutes and resuspend in growth medium. Cell should be passage or fed at least twice a week.Assay Protocol: Harvest cells from culture in growth medium and resuspend in assay medium. 2.2 Dispense 4000 cells/5 uL/well into 1536-well black/clear bottom plates using a Multidrop dispenser. After the cells were incubated at 37C for 5 hours, 23 nL of compounds dissolved in DMSO were transferred to the assay plate by a PinTool resulting in a 217-fold dilution. Incubate the plates for 16 hours at 37C, 5% CO2. Add 1 uL of 6X LiveBLAzer FRET B/G (CCF4-AM) Substrate Mixture to each well using a BioRAPTR dispenser and incubate the plates at room temperature for 2 hours. Measure fluorescence intensity at 460 and 530 nm emission and 405 nm excitation by an Envision detector. Data is expressed as the ratio of 460nm/530nm emissions. Add 4 uL of Cell-titer Glo to each well using BioRAPTR and incubate the plates at room temperature for 2 hours. Measure fluorescence intensity by a VewLux plate reader.
SMILES,outcome,AC50
Clc1ccc(C(c2ccc(Cl)cc2)C(Cl)(Cl)Cl)cc1,inactive,
OCCCBr,inactive,
C[N+](C)(C)CC1CO1 (stereo not given),inactive,
COC(=O)Nc1nc2ccccc2[nH]1,,9.43 µM (active) and 7.88 µM (active)
Oc1ccc2ccc3cccc4ccc1c2c34,inactive,
Brc1ccc(Oc2ccccc2)cc1,inactive,
O=Cc1ccco1,inactive,
O=C(O)C1C2CCC(O2)C1C(=O)O (stereo not given),inactive,
CCN(CC)N=O,inactive,
c1ccc2c(c1)oc1ccccc12,inactive,
C1=Cc2cccc3cccc1c23,inactive,
COC(=O)c1ccccc1N,inactive,
CS(=O)(=O)NC(=O)c1cc(Oc2ccc(C(F)(F)F)cc2Cl)ccc1[N+](=O)[O-],inactive,
c1ccc(NNc2ccccc2)cc1,inactive,
Nc1ccc(Cc2ccc(N)cc2)cc1,inactive,
c1ccc2c(c1)-c1cccc3cccc-2c13,inactive,
Cc1cccc(N)c1N,inactive,
Oc1ccccc1Cl,inactive,
Cc1cc(N=Nc2ccccc2C)ccc1N,inactive,74.4 µM (active)
Cc1ccc([N+](=O)[O-])cc1,inactive,

SMILES,outcome,AC50
CCC[CH2][Sn]([Cl])([CH2]CCC)[CH2]CCC,,27.7 µM (active) and 25.6 µM (active)
COc1cc(C=O)cc2c1[C@H](COC(N)=O)[C@]1(OC(C)=O)ON2C[C@H]2[C@@H]1N2C(C)=O,,0.304 µM (active)
[As]#[In],inactive,
c1ccc(N=Nc2ccccc2)cc1,inactive,
CC(C)(C)C(O)(CCc1ccc(Cl)cc1)Cn1cncn1 (stereo not given),inactive,
CN(C)C(=O)Nc1ccc(Cl)cc1,inactive,
CN(C)c1ccccc1,inactive,
O=C(Oc1ccc(Br)cc1)N1CCN2CCC1CC2,inactive,
Nc1ccc([N+](=O)[O-])cc1,inactive,
Clc1ccc(Cl)c(Cl)c1,inactive,
Clc1ccc(C(c2ccc(Cl)cc2)C(Cl)Cl)cc1,,78.4 µM (active) and 79.1 µM (active)
O=C(N[C@H](c1ccccc1)[C@@H]1CN2CCC1CC2)c1c(Cl)ccc(C(F)(F)F)c1Cl,,127 µM (active)
CC(C)N(Cc1ccccc1)C(=O)C(C)(C)C,inactive,
CCCCCOC(=O)c1ccccc1C(=O)OCCCCC,inactive,
Nc1ccc(Oc2ccc(N)cc2)cc1,inactive,
Nc1ccc(N=Nc2ccccc2)cc1,inactive,
CCN(CC)CCO,inactive,
ClC1=C(Cl)C2(Cl)C3C(Cl)C=CC3C1(Cl)C2(Cl)Cl (stereo not given),inactive,
Cc1ccc(N)cc1,inactive,
